In PMC4552634, “A New Set of Chemical Starting Points with Plasmodium falciparum Transmission-Blocking Potential for Antimalarial Drug Discovery” (PLoS ONE, 2015):
Among all 13,000 compounds or so, about 3,200 (25%) showed an effect of 50% or more. The list shows a part of the results.

Tested on: P. falciparum stage V gametocytes
Design: BacTiter-Glo ATP luminescence viability of purified stage V gametocytes in 384-well plates, per cent inhibition versus DMSO
Conditions: 48 h, 5 µM; inhibitor

SMILES | % Inhibition
O=C(Nc1cccc(CN2CCCN(Cc3cccc(Cl)c3)CC2)c1)c1ccc(Cl)c(Cl)c1 [TCMDC-141822] | 77.55%
NC(CC1CC(=O)N1CC(=O)O)C(=O)O (stereo not drawn) [TCMDC-139050] | 9.979%
COc1ccc(-c2cccc(NC(=O)c3ccc(C#N)cc3)c2)cc1CN1CCCN(C)CC1 [TCMDC-132609] | -22.05%
O=C(Nc1ccc(F)cc1)NC1CCN(c2ccnc3ccccc23)C1 (stereo not drawn) [TCMDC-133577] | 52.59%
O=c1cc(-c2cccc(C(F)(F)F)c2)nc(Nc2ccc(Cl)c(Cl)c2)[nH]1 [TCMDC-132206] | 43.99%
CN1CCN(CCCNCc2ccccc2-c2cccc(CNCc3ccc4c(c3)OCO4)c2)CC1 [TCMDC-140476] | 103.3%
COc1ccc2nc3cc(Cl)ccc3c(NCc3ccccc3)c2c1.Cl [TCMDC-137663] | -68.8%
O=C(Nc1ccccc1)c1cccc(Nc2nccc(Nc3ccc(Oc4ccccc4)cc3)n2)c1 [TCMDC-138561] | 74.26%
NC(=O)c1cccc(Nc2nccc(Nc3ccc(Oc4cccc5ccccc45)cc3)n2)c1 [TCMDC-138599] | -18.47%
CCOC(=O)C1=C(C)N=c2sc(=Cc3cc(Cl)ccc3O)c(=O)n2C1c1cc(OC)c(OC)cc1Br (stereo not drawn) [TCMDC-124116] | 34.65%
Nc1ccnc(N2CCC(CCOc3cc(C(F)(F)F)nc4c(C(F)(F)F)cccc34)CC2)c1 [TCMDC-141364] | 15.98%
COc1cc(Cc2cnc(N)nc2N)cc(OCCCCc2nn[nH]n2)c1OC [TCMDC-138032] | 13.98%
Cn1cc(CN2CCC(OC(c3ccccc3)c3ccc(Cl)cc3)CC2)cn1 (stereo not drawn) [TCMDC-136165] | 63.85%
CC(C)COc1ccc(Cl)cc1Cc1ccc(-c2nc3cc(F)c(F)cc3[nH]2)o1 [TCMDC-136561] | 53.5%
O=[N+]([O-])c1ccc(C(O)P(=O)(c2ccccc2)c2ccccc2)cc1 (centres unmarked) [TCMDC-125871] | -5.463%
Cc1ccccc1NC(=O)C1CSCN1C(=O)OCc1ccccc1 (stereo not drawn) [TCMDC-125742] | -21.88%
CCOc1cc(C(=O)N[C@@H](Cc2ccccc2)[C@H](O)CNCc2cccc(OC)c2)cc(N2CCCCS2(=O)=O)c1 [TCMDC-134521] | -19.61%
O=C(Nc1cccc(-c2cccc(-c3nc4ccccc4[nH]3)c2)c1)c1ccoc1 [TCMDC-136840] | 9.278%
CCOc1ccc(-c2nonc2NC(=O)c2ccc(Cl)cc2)cc1OCC [TCMDC-125210] | 29.52%
O=C(N[C@@H](Cc1ccccc1)C(=O)NCCN1CCCCC1)c1ccc(O)c(-c2ccc(Cl)c(Cl)c2)c1 [TCMDC-140859] | 10.94%
O=C(Nc1ccccc1F)NC1CCN(c2ccnc(Nc3ccc(F)cc3)n2)CC1 [TCMDC-133632] | -30.06%
CN(C)S(=O)(=O)c1ccc(N2CCN(CCC3(c4cccc(F)c4)CCN(C(=O)C(C)(C)C)CC3)CC2)c2nonc12 [TCMDC-135887] | 8.489%
O=C(/C=C/c1ccccc1Cl)Nc1ccc(Br)c(OCCN2CCN(CCN3CCCC3)CC2)c1 [TCMDC-140961] | 38.25%
CCOC(=O)c1ccc(NC(=O)Nc2ccc(-c3cccc(-c4nc5c(C)cccc5[nH]4)c3)cc2)cc1 [TCMDC-133262] | -3.129%
CN(Cc1ccc(-c2ccc(C(F)(F)F)cc2)cc1)C(=O)Cn1c(CCc2cccc(F)c2F)nc(=O)c2ccc(N3CCN(CCN4CCCCC4)CC3)nc21 [TCMDC-136511] | 109.8%
Cc1cccc2nc(-c3ccc(-c4ccc(CN5CCC(N)C5)cc4)s3)[nH]c12.O=C(O)C(F)(F)F (stereo not drawn) [TCMDC-133862] | 94.82%

SMILES | % Inhibition
CCCCn1c(N)c(N(Cc2ccco2)C(=O)C=Cc2cc(OC)c3c(c2)OCCO3)c(=O)[nH]c1=O [TCMDC-125328] | -14%
Cc1cc(N[C@@H](CC(C)C)C(=O)NCCOc2ccccc2)nc(NCCOc2ccccc2)n1 [TCMDC-134761] | 40.02%
CN1CCCC(CN2CCN(Cc3cccc(-c4cccc(-c5nc6ccccc6[nH]5)c4)c3)CC2)C1 (centres unmarked) [TCMDC-133912] | 100.3%
Cc1cc(N(C)C2CCN(C)CC2)nc(Nc2ccc(Cl)cc2)n1 [TCMDC-132418] | 22.03%
CCNc1cc(C(=O)N[C@@H](Cc2ccoc2)[C@H](O)CNC(C)CCCC(C)C)cc(N2CCCCS2(=O)=O)c1 (stereo partly drawn) [TCMDC-135411] | 37.57%
N#Cc1cccc(C(=O)Nc2cccc(-c3ccc(C(=O)NCCCN4CCOCC4)cc3)c2)c1 [TCMDC-133694] | -17.34%
CC(C)CNC(=O)c1cncc(-c2ccc(CN(C)C3CCN(C)CC3)cc2)c1 [TCMDC-134235] | 31.51%
Cc1c(CN2CCC(N3CCC(C(=O)NC4CC4)CC3)CC2)[nH]c2c(Cl)cccc12 [TCMDC-124608] | 11.69%
CN1CCCN(Cc2cccc(-c3ccc(NC(=O)c4cccc(Cl)c4)cc3)c2)CC1 [TCMDC-132664] | 44.2%
COc1ccc(CN2CCC(CN3CC4(OC3=O)c3ccccc3-c3ccccc34)C2)c(O)c1 (stereo not drawn) [TCMDC-136069] | 30.12%
COc1cccc(-c2cnc(N)c(-c3nc4cc(Cl)c(F)cc4[nH]3)c2)c1 [TCMDC-138792] | 26.62%
Cc1ccc2[nH]c(-c3ccc(/C=C/C(=O)NC4CCN(Cc5ccccc5)CC4)cc3)nc2c1C [TCMDC-140451] | -45.16%
O=C(NCCN1Cc2ccccc2C1=O)c1ccc(Oc2ccc(C(=O)NCCN3Cc4ccccc4C3=O)cc2)cc1 [TCMDC-125669] | 22.87%
N#Cc1cccc(CN2CCCN(Cc3ccc(C(=O)Nc4ccc(Cl)cc4)cc3)CC2)c1 [TCMDC-136403] | 58.71%
CC(=O)NC1=NC(C)(C)N(OCCCOc2ccc(Cl)c(Cl)c2)C(NC(C)=O)=N1 [TCMDC-131742] | 2.376%
COc1cc(Nc2nccc(N3CCC(NC(=O)c4cccc(NC(C)=O)c4)C3)n2)cc(OC)c1OC (centres unmarked) [TCMDC-133622] | -17.51%
CN1CCCC(CN2CCN(Cc3cccc(-c4ccc(-c5nc6ccccc6[nH]5)cc4)c3)CC2)C1 (centres unmarked) [TCMDC-133888] | 60.97%
NC1=NC(c2ccccc2)(c2ccccc2)C(=O)N1Cc1ccc(-c2ccncc2)cc1 [TCMDC-136894] | 25.37%
COc1ccc2nccc([C@@H](O)CN3CCC(NC[C@H](Cc4ccccc4)NC(=O)OC(C)(C)C)CC3)c2c1 [TCMDC-140729] | 28.25%
CCCCCCN1CCCN(Cc2ccc(C(=O)Nc3ccc(C(C)(C)C)cc3)cc2)CC1 [TCMDC-136446] | -5.342%
Cc1[nH]c(C)c(-c2ccc(Oc3ccc(O)cc3)cc2)c(=O)c1Cl [TCMDC-136135] | -17.77%
O=C(NCCCCN1CCC(c2ccc3c(c2OCCO)CCCC3)CC1)c1ccc2oc(-c3ccc(C(F)(F)F)cc3)cc2c1 [TCMDC-138771] | 113.6%
Cn1ccc(C(=O)Nc2ccc3c(c2)CN(Cc2ccc(N4CCCC4)o2)CCC3)n1 [TCMDC-134722] | -3.632%
O=C(NCc1ccc(C(=O)NCc2cccc3ccccc23)cc1)c1ccc(O)c(-c2ccc(Cl)c(Cl)c2)c1 [TCMDC-140878] | 23.84%
COc1cccc(C(=O)NC(c2ccc(Cl)cc2Cl)c2cc(Cl)c3cccnc3c2O)c1 (stereo not drawn) [TCMDC-124342] | 31.32%
CCCOC(=O)c1ccc(OCCCON2C(N)=NC(N)=NC2(C)C)cc1 [TCMDC-131715] | 8.227%

SMILES | % Inhibition
Cc1ccccc1Cn1c(CN2CCC(C(=O)NC3CC3)CC2)cc2ccccc21 [TCMDC-134259] | 50.21%
Cc1cc(NC(=O)c2coc3cc(F)c(N4CC(C)N(C)C(C)C4)cc23)cnc1-c1ccc(C#N)cc1 (stereo not drawn) [TCMDC-141403] | -2.152%
CC[C@H]1CN2CC[C@@H]1C[C@H]2[C@H](O)c1cc(N2CCSCC2)nc2ccc(OC)cc12 [TCMDC-141424] | 79.98%
COc1cc(NC(=O)c2cccc([N+](=O)[O-])c2)cc(S(=O)(=O)c2ccc(Cl)cc2)c1 [TCMDC-124901] | 21.63%
COc1ccc2nccc([C@@H](O)CN3CCC(NC(=O)/C=C/c4ccc5cc(C)[nH]c5c4)CC3)c2c1 [TCMDC-141041] | -19.17%
Cc1ccc(S(=O)(=O)c2nc(S(=O)(=O)c3ccccc3)sc2NCC2CCCO2)cc1 (stereo not drawn) [TCMDC-124749] | 4.322%
FC(F)(F)c1ccc2[nH]c(-c3cccc(-c4ccc(CNCCN5CCNCC5)cc4)c3)nc2c1 [TCMDC-132872] | 109.9%
COc1ccc(Oc2ccc(-c3c(C)[nH]c(C)cc3=O)cc2)cc1 [TCMDC-137401] | 68.99%
COc1cc(OC)c(NC(=O)C2c3ccccc3C(=O)N(CC(C)C)C2c2cccs2)cc1Cl (centres unmarked) [TCMDC-124760] | 55.1%
COc1ccc2nccc([C@@H](O)CN3CCC(NCc4ccc5c(c4)NC(=O)CS5)CC3)c2n1 [TCMDC-141173] | 12.99%
O=C(/C=C/c1ccccc1F)NC1CCC(CCN2CCc3ccc(-c4cccnc4)cc3CC2)CC1 (stereo not drawn) [TCMDC-140229] | -63.4%
Nc1nc2c(ncn2OC[C@H](CO)OCP(=O)(O)O)c(=O)[nH]1 [TCMDC-131639] | 4.722%
CCCNCCc1ccc(NS(=O)(=O)c2cccc(-c3ccc(Cl)cc3)c2)cc1 [TCMDC-141448] | 32.49%
O=C(/C=C/c1ccc(Cl)c(Cl)c1)NCC1CCC(N2CCC(c3c[nH]c4ccccc34)CC2)CC1 (centres unmarked) [TCMDC-139676] | 103.8%
Cc1[nH]c(C)c(-c2cc3ccccc3o2)c(=O)c1Cl [TCMDC-135948] | 11.96%
O=C(/C=C/c1ccc(Cl)c(Cl)c1)N1CCC(CN2CCC(c3c[nH]c4cc5c(cc34)OCO5)CC2)CC1 [TCMDC-139838] | -10.77%
O=C(N[C@H]1CCN(Cc2ccc(OC3CCN(Cc4ccccc4)CC3)c(Br)c2)C1)c1ccc(Cl)c(Cl)c1 [TCMDC-140286] | 18.35%
O=C(O)C(F)(F)F.c1cc(-c2ccc(CNCCc3ccncc3)cc2)cc(-c2nc3ccccc3[nH]2)c1 [TCMDC-132553] | 67.12%
CNC(=O)c1cnc(Nc2ccc(N3CCN(C)CC3)cc2)nc1Nc1cccc(OC)c1 [TCMDC-141383] | 85.81%
Cc1cccc(CNc2nc(C)cc(N[C@@H](Cc3ccccc3)C(=O)NCCOc3ccccc3)n2)c1 [TCMDC-134888] | 18.91%
CC(C)(C)c1nn(-c2ccc(Cl)cc2)c2[nH]c(=O)c(CNC3CCCC3)cc12 [TCMDC-123909] | 44.22%
CC(C)(CNC(=O)C1CCN(CCOc2ccc(F)c(F)c2)CC1)c1nc(-c2ccc(Cl)c(O)c2)c(-c2ccncc2)[nH]1 [TCMDC-141136] | -40.38%
O=C(/C=C/c1ccc(Cl)c(Cl)c1)NCCCCCN1CCCN(C(=O)Nc2ccc(Cl)cc2)CC1 [TCMDC-135748] | -7.449%
O=C(CCCCCNC(=O)c1ccc(O)c(-c2cccc(C(F)(F)F)c2)c1)NCCN1CCCCC1 [TCMDC-140814] | -2.677%
COc1ccc2ncc(F)c(CCN3C4CCC3CC(NCc3cc5c(cn3)OCS5)C4)c2n1 (stereo not drawn) [TCMDC-135637] | 24.95%
